Compound activity from PubChem.
Mtb hypoxia rep: Mtb hypoxia fluorescent reporter inhibition; 300,000 compounds, 0.1% hits; AID 1159583; M. tuberculosis hypoxia-regulated fluorescent reporter, fluorescence; fluorescence inhibition, % (test concentration not listed); in the data active means fluorescence inhibition mostly above about 23%, no sharp cut-off; inactive means mostly below about 17%
GDH-TPI counter-1: counter-screen for M. tuberculosis FBA inhibitors: GDH-TPI coupled enzymes. GDH-TPI coupled enzyme counterscreen, NADH absorbance. inhibition, % at 4.8 µM. 360,000 compounds, 1.2% hits. AID 588335; in the data active means inhibition above about 30%;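 further: 0% = DMSO wells and 100% = wells lacking the enzyme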
Mtb BioA inh: BioA (M. tuberculosis) enzyme inhibition. purified M. tuberculosis BioA enzyme, plate reader. inhibition, % at 9.99 µM. 360,000 compounds, 0.096% hits. AID 602481; in the data active means inhibition above about 40%
FBA Mtb inh: Mtb fructose-bisphosphate aldolase inhibition | P9WQA3 | purified M. tuberculosis FBA, fluorescence read-out | inhibition, % at 1 µM | 360,000 compounds, 2.3% hits;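 further: 0% = vehicle and 100% = reference inhibitor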
Target sequence (P9WQA3 whole entry, looked up): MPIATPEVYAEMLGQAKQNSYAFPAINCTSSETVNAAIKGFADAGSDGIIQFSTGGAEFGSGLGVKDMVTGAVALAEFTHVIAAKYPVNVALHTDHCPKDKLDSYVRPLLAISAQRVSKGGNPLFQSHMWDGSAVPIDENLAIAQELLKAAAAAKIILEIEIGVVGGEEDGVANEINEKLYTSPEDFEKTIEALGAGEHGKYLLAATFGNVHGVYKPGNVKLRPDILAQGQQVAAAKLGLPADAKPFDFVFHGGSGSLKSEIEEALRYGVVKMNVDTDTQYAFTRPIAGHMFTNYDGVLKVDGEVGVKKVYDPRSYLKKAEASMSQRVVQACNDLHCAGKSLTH
FadD28 FP inh: M. tuberculosis FadD28 bisubstrate binding inhibition. FadD28 bisubstrate probe binding, fluorescence polarization. inhibition, % at 12.5 µM. 360,000 compounds, 0.22% hits; in the data active means inhibition above about 8.5%, passing the limit was not always enough
Mtb FBA inh conf: confirmation of M. tuberculosis fructose-bisphosphate aldolase inhibitors; shares compounds with FBA Mtb inh; purified M. tuberculosis FBA, fluorescence read-out; inhibition, % at 1 µM; 5,600 compounds, 78% hits;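 further: 0% = vehicle wells and 100% = reference inhibitor wells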
GDH-TPI counter-2: GDH-TPI inhibition counter-screen for FBA inhibitors | GDH-TPI coupled enzyme counterscreen, fluorescence | shares compounds with FBA Mtb inh | inhibition, % at 1 µM | 5,600 compounds, 81% hits; in the data active means inhibition above about 10%
Numbers without * were called inactive. Rows were chosen to be rich in hits. Some 2.9% of all compounds tested hit in one or more screens of this group. Unless noted, no stated cut-off is given here; in the data, active means inhibition above about 27%; inactive means the rest.

For O=C(Nc1ccc2oc(-c3ccccc3F)nc2c1)c1ncn[nH]1 the results were GDH-TPI counter-1 12.9, Mtb BioA inh -0.9, FBA Mtb inh 37.2*, FadD28 FP inh -2.7, Mtb FBA inh conf 158.5* and GDH-TPI counter-2 143.4*.
O=C(Cc1cccnc1)N[C@@H]1CC[C@H](CCNS(=O)(=O)c2ccccc2Cl)O[C@H]1CO was read as Mtb BioA inh 0.9.
Cc1ccc(C)c(Oc2coc3cc(O)ccc3c2=O)c1 was read as Mtb hypoxia rep 7.4, GDH-TPI counter-1 20.0, Mtb BioA inh 0.1, FBA Mtb inh 38.0*, FadD28 FP inh -0.9, Mtb FBA inh conf 127.8* and GDH-TPI counter-2 103.8*.
Screening COc1ccc2oc(C(=O)OCC(=O)N3CCCC(C)C3)c(C)c2c1 (stereo not given) returned Mtb hypoxia rep -1.9, GDH-TPI counter-1 5.6, FBA Mtb inh 62.7*, FadD28 FP inh -2.1, Mtb FBA inh conf 61.2* and GDH-TPI counter-2 55.0*.
For CC(NC(=O)/C(C#N)=C/c1ccc([N+](=O)[O-])o1)c1ccccc1 (stereo not given) the results were GDH-TPI counter-1 19.2, Mtb BioA inh -1.9, FBA Mtb inh 4.0 and FadD28 FP inh -0.9.
Cc1ccc(S(=O)(=O)c2c(N)n(CCC(C)C)c3nc4ccccc4nc23)cc1 was read as Mtb hypoxia rep 2.1, GDH-TPI counter-1 4.4, Mtb BioA inh -2.2, FBA Mtb inh 45.6*, FadD28 FP inh 1.0, Mtb FBA inh conf 107.3* and GDH-TPI counter-2 80.3*.
Screening C[C@@H]1CN([C@@H](C)CO)S(=O)(=O)c2ccc(-c3cccc(C(=O)N(C)C)c3)cc2O[C@H]1CN(C)Cc1ccc2c(c1)OCO2 returned Mtb BioA inh 1.6.
CC(C)OCCOc1ccc2oc(-c3ccco3)cc(=O)c2c1 was read as Mtb hypoxia rep 13.5, GDH-TPI counter-1 22.1, Mtb BioA inh 0.3, FBA Mtb inh 76.8*, FadD28 FP inh 0.4, Mtb FBA inh conf -2.7 and GDH-TPI counter-2 -4.3.
For COC(=O)CC1c2cc(F)ccc2S(=O)(=O)N1c1ccc(N(C)C)cc1 (stereo not given) the results were Mtb hypoxia rep 14.0.
`O=[N+]([O-])c1cccc(-c2ccc(C=NNC(=S)Nc3cccc(F)c3)o2)c1` gave Mtb hypoxia rep 15.6.
`Cc1cc(OC(C)C(=O)NCC(O)c2ccccc2)c2c3c(c(=O)oc2c1)CCCC3` (stereo not given) gave Mtb hypoxia rep -1.9, GDH-TPI counter-1 6.0, Mtb BioA inh 0.9, FBA Mtb inh 81.1*, FadD28 FP inh -4.0, Mtb FBA inh conf 169.3* and GDH-TPI counter-2 130.6*.
`C[C@@H]1CN([C@H](C)CO)C(=O)c2cc(C#Cc3cccnc3)cnc2O[C@@H]1CN(C)Cc1ccncc1` gave Mtb BioA inh 4.0.
CCN(CC)Cc1c(O)ccc2c(=O)c(Oc3ccccc3OC)coc12 was read as Mtb hypoxia rep 2.4, GDH-TPI counter-1 9.7, FBA Mtb inh 71.1*, FadD28 FP inh -1.0, Mtb FBA inh conf active and GDH-TPI counter-2 active.
COc1ccc(-c2cc3nc(-c4ccccc4)cc(N4CCN(C(C)=O)CC4)n3n2)cc1 was read as GDH-TPI counter-1 20.6, Mtb BioA inh -0.7, FBA Mtb inh 69.7*, FadD28 FP inh -4.5, Mtb FBA inh conf 2.3 and GDH-TPI counter-2 1.4.
For COCCCn1c(CCC(=O)O)ccc1-c1cccs1 the results were GDH-TPI counter-1 3.4, Mtb BioA inh 2.1, FBA Mtb inh 33.9*, FadD28 FP inh -0.1, Mtb FBA inh conf 34.0* and GDH-TPI counter-2 26.1*.
O=C(NC1CCCC1)N[C@H]1CC[C@H](CC(=O)N2CCOCC2)O[C@@H]1CO was read as Mtb BioA inh -0.9.
`COC(C(=NO)c1ccc(Cl)cc1)c1ccccc1` (stereo not given) gave Mtb hypoxia rep -7.3.
For OCCOCCNc1ncnc2sc(-c3ccccc3)cc12 the results were GDH-TPI counter-1 15.0, Mtb BioA inh 2.3, FBA Mtb inh 32.1*, FadD28 FP inh -7.7, Mtb FBA inh conf 10.8 and GDH-TPI counter-2 14.8*.
For COCC(=O)Nc1ccc2c(c1)[C@H]1C[C@@H](CC(=O)NCc3cc(F)ccc3F)O[C@H](CO)[C@H]1O2 the results were Mtb BioA inh -2.0.
`c1coc(-c2nnc(-c3ccc4c(c3)OCO4)o2)c1` gave Mtb hypoxia rep 9.4.
Screening O=C(N[C@H]1CC[C@H](CCNC(=O)C2CCCCC2)O[C@H]1CO)c1ccccn1 returned Mtb BioA inh -2.1.
O=C(NN=Cc1cccc(Br)c1)C1CC(=O)N(c2ccccc2)C1 (stereo not given) was read as Mtb hypoxia rep 14.7.
CCN(CC)Cc1c(O)ccc2c(=O)c(-c3ccccc3)coc12 was read as Mtb hypoxia rep -3.2, GDH-TPI counter-1 21.4, Mtb BioA inh -2.0, FBA Mtb inh 69.4*, FadD28 FP inh 0.5, Mtb FBA inh conf 61.4* and GDH-TPI counter-2 42.8*.
`CCOC(=O)COc1c(OC)cc(Cl)cc1C1Nc2ccccc2C(=O)N1c1ccccc1` (stereo not given) gave Mtb hypoxia rep 5.8, GDH-TPI counter-1 6.0, Mtb BioA inh -0.1, FBA Mtb inh 38.6*, FadD28 FP inh -2.4, Mtb FBA inh conf 144.0* and GDH-TPI counter-2 117.8*.
`C[C@@H]1CN([C@H](C)CO)C(=O)c2cccc(NC(=O)C3CCCCC3)c2O[C@H]1CN(C)Cc1ccc(Cl)c(Cl)c1` gave Mtb BioA inh -1.2.
`Cc1ccc(C2C=C(c3ccccc3)Nc3ncnn32)cc1` (stereo not given) gave GDH-TPI counter-1 -0.4, Mtb BioA inh -0.6, FBA Mtb inh 30.1*, FadD28 FP inh -1.1, Mtb FBA inh conf 38.3* and GDH-TPI counter-2 26.1*.
For Cc1ccc(C2C3=C(CC(C)(C)CC3=O)Nc3n[nH]c(C)c32)cc1 (stereo not given) the results were Mtb hypoxia rep 10.8, GDH-TPI counter-1 20.7, Mtb BioA inh -0.2, FBA Mtb inh 28.4*, FadD28 FP inh -3.8, Mtb FBA inh conf 109.4* and GDH-TPI counter-2 93.9*.
CN(CCC#N)C(=O)COC(=O)c1cc(Cl)cc(Cl)c1N was read as Mtb hypoxia rep 16.8, GDH-TPI counter-1 4.4, FBA Mtb inh 93.1*, FadD28 FP inh -1.5, Mtb FBA inh conf -1.8 and GDH-TPI counter-2 -5.4.
O=C(C(O)c1ccc(Br)cc1)N1CCC(Nc2ccc3[nH]ncc3c2)CC1 (stereo not given) was read as GDH-TPI counter-1 5.2, Mtb BioA inh 0.9, FBA Mtb inh 42.0*, FadD28 FP inh -2.3, Mtb FBA inh conf active and GDH-TPI counter-2 active.
